Our source for the outcome and Potency values is PubChem BioAssay (NCATS).

The target of experiment [1] is Mitogen-activated protein kinase 10 (Mus musculus) (UniProt Q61831). Nature of the experiment: JNK3 AlphaScreen Assay (AID 530; active means well fitted curve in either direction with a large enough effect, not every such curve was filed as active;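 further: kinase came from lysate of stimulated human HepG2 cells; signal reports phosphorylation of biotinylated GST-cJun 1-79 at Ser73 with 10 µM ATP; series mostly up to about 57 µM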). In short, it runs like this:
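qHTS format: compounds tested as titrations against IL-1beta/TNF-alpha-activated HepG2 lysate JNK3 with biotin-GST-cJun substrate and 10 uM ATP at room temperature. Loss of anti-phospho-cJun AlphaScreen signal indicates inhibition.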

Experiment [2] addresses Cytochrome P450 3A4 (Homo sapiens) (UniProt P08684). Nature of the experiment: qHTS Assay for Inhibitors and Substrates of Cytochrome P450 3A4 (AID 884). Further: potency means the concentration at half of the fitted maximal effect; nearly all actives have a fitted effect of over 50% in size. In short, it runs like this: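 20 nM human CYP3A4 with 25 uM Luciferin-PPXE (at KM) in 200 mM KPO4, preincubated 10 min with compound; NADPH regeneration started a 60 min RT reaction. Luciferin detected by luminescence, normalized to 57 uM ketoconazole as full inhibition.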

The target is the same in experiment [3]. Nature of the experiment: qHTS Assay for Activators of Cytochrome P450 3A4 (AID 885). Further: nearly all actives have a fitted effect of over 65% in size. Summed up: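 20nM CYP3A4 + 25uM Luciferin-PPXE (=KM), 200mM KPO4; cpd 10 min RT; NADPH regen, 60 min RT; stop w/ detection buffer, 20 min; luminescence. Normalized to 57 uM ketoconazole.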
Experiment [4] has as its target Calcium and integrin-binding protein 1 (Homo sapiens) (UniProt Q99828). Nature of the experiment: Primary qHTS for Identification of Calcium Integrin Binding Protein 1 (CIB1) Competitor (AID 1508620). Further: top concentration of the series differs between compounds. Summed up: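 Fluorescence polarization competition: GST-tagged CIB1 (1 uM final) preincubated with compound 15 min at room temperature, then FITC-labelled alphaIIb peptide (100 nM final) added. After 15 min at room temperature, polarization read at Ex 480/Em 540.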

Inconclusive results are not listed. A call without a number means that no potency is given here. The source made the active and inactive calls. Unless noted, the call rests on the fitted dose curve; in most records, active means well fitted curve in the direction sought with a large enough effect; inconclusive means small, poorly fitted or top-dose-only effect, or another doubt; inactive means no such curve, though single readings can be large; an effect the other way counts as inactive or inconclusive.

Sequence of Cytochrome P450 3A4 (Homo sapiens) (P08684 whole entry, looked up): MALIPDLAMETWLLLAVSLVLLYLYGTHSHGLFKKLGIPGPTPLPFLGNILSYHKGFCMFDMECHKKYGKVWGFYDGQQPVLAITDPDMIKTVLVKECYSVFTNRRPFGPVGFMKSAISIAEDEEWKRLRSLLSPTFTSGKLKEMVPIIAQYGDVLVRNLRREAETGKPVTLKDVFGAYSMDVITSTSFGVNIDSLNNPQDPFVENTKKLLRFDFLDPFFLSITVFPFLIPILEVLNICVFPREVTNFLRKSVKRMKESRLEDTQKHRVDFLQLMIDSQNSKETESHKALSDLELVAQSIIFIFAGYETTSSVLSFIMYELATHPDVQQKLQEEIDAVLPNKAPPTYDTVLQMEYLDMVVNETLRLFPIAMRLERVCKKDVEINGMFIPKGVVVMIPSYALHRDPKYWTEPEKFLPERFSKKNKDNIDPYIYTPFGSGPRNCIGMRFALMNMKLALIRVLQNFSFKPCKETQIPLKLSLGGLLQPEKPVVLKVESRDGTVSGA
Sequence of Calcium and integrin-binding protein 1 (Homo sapiens) (Q99828 whole entry, looked up): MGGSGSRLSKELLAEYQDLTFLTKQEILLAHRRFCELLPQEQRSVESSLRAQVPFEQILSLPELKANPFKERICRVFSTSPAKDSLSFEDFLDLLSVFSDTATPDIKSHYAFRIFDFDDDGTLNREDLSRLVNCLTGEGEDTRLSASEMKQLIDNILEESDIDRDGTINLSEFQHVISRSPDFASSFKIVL

As for `CCCCNc1nc(C)nc2c1nc(-c1ccccc1)n2CC1CCCN1CC` (stereo not given), in experiment [1], the compound was classed as inactive. In experiment [2], the Potency is 3.98 µM (active). Moreover, the Potency result in experiment [3] and in experiment [4] was “inactive” throughout.

Consider `CCCn1c(-c2ccc(F)cc2)nc2c(NCCCN3CCCCC3C)nc(C)nc21` (stereo not given), for which the call in experiment [1] was inactive. Besides, in experiment [2], the Potency is 10 µM (active). Also, the Potency entry in experiment [3] and in experiment [4] was “inactive” throughout.

Take `CCCn1c(-c2ccc(F)cc2)nc2c(NCCCN(CCO)CCO)nc(C)nc21`: the result in experiment [1] was inactive. For the same compound, the Potency result in experiment [3] and in experiment [4] was “inactive” throughout.

Regarding `CCN(CC)CCCCn1c(-c2ccccc2)nc2c(NC3CCCCC3)nc(C)nc21`, in experiment [1], the call was inactive. Also, the Potency result in experiment [3] and in experiment [4] was “inactive” each time.

For the compound `CCN(CC)CCCC(C)n1c(-c2ccccc2)nc2c(NCc3ccccc3)nc(C)nc21` (stereo not given), in experiment [1], the call was inactive. Besides, the Potency in experiment [2] was 5.01 µM (active). Besides, the Potency entry in experiment [3] and in experiment [4] was “inactive” in each case.

As to `Cc1nc(NC2CCCCC2)c2nc(-c3ccccc3)n(CCCN(C)C)c2n1`, in experiment [1], the outcome was inactive. Moreover, the Potency entry in experiment [3] and in experiment [4] was “inactive” each time.

Consider `CCCn1c(-c2ccc(F)cc2)nc2c(NC(C)CCCN(CC)CC)nc(C)nc21` (stereo not given), for which the compound was called inactive in experiment [1]. Moreover, the Potency in experiment [2] was 10 µM (active). For the same compound, the Potency result in experiment [3] and in experiment [4] was “inactive” throughout.

Consider `CCN(CC)CCCC(C)n1c(-c2ccccc2)nc2c(NCCOC)nc(C)nc21` (stereo not given), for which the compound was classed as inactive in experiment [1]. Also, the Potency result in experiment [3] and in experiment [4] was “inactive” throughout.

With `CCCCNc1nc(C)nc2c1nc(-c1ccccc1)n2C(C)CCCN(CC)CC` (stereo not given), in experiment [1], the compound was classed as inactive. Also, in experiment [2], the Potency is 10 µM (active). Moreover, the Potency result in experiment [3] and in experiment [4] was “inactive” in each case.

In the case of `CCN(CC)CCCCn1c(-c2ccccc2)nc2c(NCc3ccccc3)nc(C)nc21`, the compound was classed as inactive in experiment [1]. For the same compound, the Potency in experiment [2] was 7.94 µM (active). Besides, the Potency entry in experiment [3] and in experiment [4] was “inactive” throughout.

In the case of `CCN(CC)CCCC(C)n1c(-c2ccccc2)nc2c(N(CCOC)CCOC)nc(C)nc21` (stereo not given), in experiment [1], the result was inactive. For the same compound, the Potency in experiment [2] is 10 µM (active). The Potency result in experiment [3] and in experiment [4] was “inactive” each time.

Take `CCCn1c(C)nc2c(N3CCCN(Cc4ccccc4)CC3)nc(C)nc21`: the compound was called inactive in experiment [1]. Moreover, the Potency in experiment [2] was 7.94 µM (active). Besides, the Potency result in experiment [3] and in experiment [4] was “inactive” each time.

For the compound `CCCCNc1nc(C)nc2c1nc(-c1ccccc1)n2CCN1CCCC1`, the compound was classed as inactive in experiment [1]. In addition, the Potency in experiment [2] was 12.6 µM (active). For the same compound, the Potency entry in experiment [3] and in experiment [4] was “inactive” throughout.

As to `Cc1nc(NCc2ccccc2)c2nc(-c3ccccc3)n(CCN3CCCC3)c2n1`, in experiment [1], the compound was classed as inactive. For the same compound, the Potency in experiment [2] is 10 µM (active). The Potency result in experiment [3] and in experiment [4] was “inactive” each time.

For `COCCNc1nc(C)nc2c1nc(-c1ccccc1)n2CCN1CCCCC1`, the call in experiment [1] was inactive. Further, the Potency in experiment [2] was 10 µM (active). The Potency result in experiment [3] and in experiment [4] was “inactive” in each case.

Take `CCCn1c(-c2ccc(F)cc2)nc2c(NCCCCN(CC)CC)nc(C)nc21`: in experiment [1], the compound was called inactive. In experiment [2], the Potency is 10 µM (active). Moreover, the Potency result in experiment [3] and in experiment [4] was “inactive” each time.

`CCN(CC)CCn1c(-c2ccccc2)nc2c(NC3CCCCC3)nc(C)nc21`: the call in experiment [1] was inactive. The Potency entry in experiment [3] and in experiment [4] was “inactive” each time.

As to `CCN(CC)CCCC(C)n1c(-c2ccccc2)nc2c(N3CCOCC3)nc(C)nc21` (stereo not given), the call in experiment [1] was inactive. Moreover, the Potency result in experiment [3] and in experiment [4] was “inactive” each time.

Regarding `Cc1nc(NC2CCCCC2)c2nc(-c3ccccc3)n(CCN(C)C)c2n1`, the call in experiment [1] was inactive. The Potency result in experiment [3] and in experiment [4] was “inactive” throughout.

As for `COCCN(CCOC)c1nc(C)nc2c1nc(-c1ccccc1)n2CCN1CCCC1`, the outcome in experiment [1] was inactive. For the same compound, the Potency result in experiment [3] and in experiment [4] was “inactive” in each case.

For `CCN(CC)CCCCn1c(-c2ccccc2)nc2c(N(CCOC)CCOC)nc(C)nc21`, the call in experiment [1] was inactive. For the same compound, the Potency in experiment [2] was 12.6 µM (active). The Potency entry in experiment [3] and in experiment [4] was “inactive” each time.

`Cc1nc(Nc2ccccc2)c2nc(-c3ccccc3)n(CCCN3CCCCC3C)c2n1` (stereo not given): the outcome in experiment [1] was inactive. Also, the Potency entry in experiment [3] and in experiment [4] was “inactive” in each case.

With `Cc1nc(NCc2ccccc2)c2nc(-c3ccccc3)n(CCCN3CCOCC3)c2n1`, in experiment [1], the compound was called inactive. For the same compound, the Potency in experiment [2] is 3.98 µM (active). Also, the Potency result in experiment [3] and in experiment [4] was “inactive” throughout.

`CCCCNc1nc(C)nc2c1nc(C)n2CCC`: the outcome in experiment [1] was inactive. Also, the Potency result in experiment [3] and in experiment [4] was “inactive” throughout.

As to `Cc1nc(NCc2ccccc2)c2nc(-c3ccccc3)n(C(C)CN(C)C)c2n1` (stereo not given), in experiment [1], the call was inactive. The Potency in experiment [2] was 10 µM (active). Further, the Potency result in experiment [3] and in experiment [4] was “inactive” throughout.

Consider `Cc1nc(NC2CCCCC2)c2nc(-c3ccccc3)n(CCN3CCCC3)c2n1`, for which the call in experiment [1] was inactive. The Potency result in experiment [3] and in experiment [4] was “inactive” each time.

As for `Cc1nc(Nc2ccccc2)c2nc(-c3ccccc3)n(CCN3CCOCC3)c2n1`, in experiment [1], the call was inactive. Besides, the Potency in experiment [2] was 1.58 µM (active). In addition, the Potency result in experiment [3] and in experiment [4] was “inactive” each time.

As to `CCCn1c(-c2ccc(F)cc2)nc2c(N3CCN(CCC(=O)OCC)CC3)nc(C)nc21`, in experiment [1], the compound was classed as inactive. For the same compound, the Potency in experiment [2] was 12.6 µM (active). For the same compound, the Potency entry in experiment [3] and in experiment [4] was “inactive” throughout.

As for `CCCn1c(-c2ccc(F)cc2)nc2c(NCCCN3CCOCC3)nc(C)nc21`, the result in experiment [1] was inactive. Besides, in experiment [2], the Potency was 5.01 µM (active). The Potency entry in experiment [3] and in experiment [4] was “inactive” in each case.
